TGFb inhibitor – TGF-b pathway inhibition; Potency, µM (series often up to 46.1 µM), for the others: at the highest dose activity, negative = inhibition, actives largely listed as inhibitors; HepG2 CAGA-GFP TGF-b/SMAD3 reporter, GFP fluorescence, 18 h; TGF-beta stimulated, 500 pg/mL final; actives 1.2% (n = 410,000); further: potency means the concentration at half of the fitted maximal effect; on the % scale 0 is the no-effect control and ±100 the full control effect; nearly all actives have a fitted effect of over 65% in size
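Per well, imaged GFP fluorescence of HEPG2 CAGA-GFP cells gives the signal; cells get compound, then TGF-beta (500 pg/mL final), 18 h at 37 degrees C; %Activity versus -TGF-beta and +DMSO controls.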
ATXN viability – reduces viability in counter-screen for ATXN expression inhibitors. S2 cells (HEK-293 line with an ATXN2-luciferase reporter) viability, CellTiter-Fluor protease fluorescence, 24 h. Potency, µM (series often up to 56.7 µM), hits mostly cytotoxic. actives 0.49% (n = 400,000); further: potency means the concentration at half of the fitted maximal effect; nearly all actives have a fitted effect of over 40% in size
ATXN2 expr inh – ATXN2 expression inhibition | HEK-293 ATXN2-luciferase reporter, luminescence, 24 h | Potency, µM (doses to about 57 µM), for the others: at the top dose activity change, negative = inhibition, hits mostly inhibitors | actives 0.72% (n = 360,000) | AID 1745845; further: potency means the concentration at half of the fitted maximal effect; on the % scale 0 is the no-effect control and ±100 the full control effect; nearly all actives have a fitted effect of over 55% in size
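qHTS (up to 57 uM final) was run with 24 h compound exposure of reporter cells at 37 °C. Each well was multiplexed: SteadyGlo luminescence measured ATXN2-luciferase expression after a fluorogenic Gly-Phe-AFC viability readout (25 uM final).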
D3 antag – blocks the human D3 dopamine receptor. D3R cells, DiscoveRx beta-arrestin luminescence, antagonist mode; hits give low values. actives 2.5% (n = 360,000). AID 652054. max response, negative = inhibition, %; in the data active means max response below about -50%; inconclusive means no clear call, values can overlap the other calls; further: on the % scale 0 is the no-effect control and ±100 the full control effect
Target sequence (P35462 whole entry, looked up): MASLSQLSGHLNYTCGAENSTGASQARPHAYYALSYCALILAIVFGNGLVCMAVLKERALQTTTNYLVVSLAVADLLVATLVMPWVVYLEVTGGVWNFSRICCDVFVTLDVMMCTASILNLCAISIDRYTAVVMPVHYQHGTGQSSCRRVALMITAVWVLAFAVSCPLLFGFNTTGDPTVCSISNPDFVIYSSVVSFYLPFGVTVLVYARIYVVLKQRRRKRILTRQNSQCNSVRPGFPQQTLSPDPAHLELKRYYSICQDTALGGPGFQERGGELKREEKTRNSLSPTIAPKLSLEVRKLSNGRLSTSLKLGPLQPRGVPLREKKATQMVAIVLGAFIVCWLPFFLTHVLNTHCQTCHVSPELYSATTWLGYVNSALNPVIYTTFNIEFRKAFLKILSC
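Cells plated overnight at 1500 cells/well, then exposed to library compounds with dopamine controls for 90 minutes at 37 degrees C. DiscoveRx reagent added for 30–60 minutes at room temperature; luminescence read, quantitative HTS format.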
D3 ag – activates the human D3 dopamine receptor; D3R DiscoveRx beta-arrestin cells, luminescence, 90 min; max activation, %; actives 0.58% (n = 410,000); AID 652048; in the data active means max activation above about 30%; further: 0% is about no effect
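Agonist mode: compounds and dopamine controls were applied to plated cells for 90 min at 37 degrees C after an overnight attachment at 1500 cells/well. Luminescent read-out followed 30 - 60 minutes at room temperature with DiscoveRx detection reagent.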
HepG2 viability – kills HepG2 cells in TGF-b inhibitor counter-screen; HepG2 CAGA-GFP viability, ATP luminescence, 18 h; Potency, µM (series often up to 46.1 µM), for inactives: at the highest dose activity change, negative = cytotoxicity, usual class: cytotoxic; actives 0.76% (n = 410,000); further: potency means the concentration at half of the fitted maximal effect
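HepG2 CAGA-GFP cells (1000/well, DMEM with 1% FBS) received compound, then TGF-beta at 500 pg/mL final, and were incubated 18 hours at 37 degrees C. Viability was read by CellTiter-Glo luminescence. Media-only wells were set as complete cell-killing and DMSO as no toxicity.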
An asterisk follows results filed as active; i = inactive; ? = inconclusive; / = not tested or not shown; ! = not active in a repeat; [ ] = another dose, or the depositor's remark. Rows were chosen to be rich in hits. Some 4.8% of all compounds tested hit in one or more screens of this group. Unless noted, the call rests on the fitted dose curve; in most records, active means well fitted curve in the direction sought with a large enough effect; inconclusive means small, poorly fitted or top-dose-only effect, or another doubt; inactive means no such curve, though single readings can be large; an effect the other way counts as inactive or inconclusive.

SMILES	TGFb inhibitor	ATXN viability	ATXN2 expr inh	D3 antag	D3 ag	HepG2 viability
CNc1nccc(-c2cccnc2Oc2cc(C(=O)Nc3cccc(C(F)(F)F)c3)ccc2C)n1	/	/	24µM*	/	/	/
COc1cc(COCC(O)CN2CCN(Cc3ccccc3)CC2)cc(OC)c1OC (stereo not given)	15%	i	-21%	-9	2	0%
COc1ccc(-n2cccc2C=O)cc1	8%	i	1%	-7	-7	-2%
COc1ccc(-n2nnnc2C(CCSC)N2CCN(C/C=C/c3ccccc3)CC2)cc1 (stereo not given)	-34%	?	-24%	-127*	-18	-1%
Cc1cnc(SCc2ccccn2)nc1C1CCCN(C(=O)c2coc3c2C(=O)CCC3)C1 (stereo not given)	/	i	/	/	/	/
CN(C)CCOCCSc1ccc(Cl)cc1	3%	i	-19%	-86*	-28	14%
COC(=O)c1cc(=O)n(CCc2ccccc2F)c(=Nc2ccc(F)c(Cl)c2)s1	?	/	27µM*	?	-6	-93%
CCOC(=O)C1=C(Cc2ccc(OC)cc2)C(=O)c2ccccc2C1=O	?	?	?	-71*	-35	-98%
CC(C)(C)OC(=O)NCc1ccc(NC(=O)c2nc[nH]c2C(=O)NCCNC(=O)c2[nH]cnc2C(=O)Nc2ccc(CNC(=O)OC(C)(C)C)cc2)cc1	8%	?	-29%	76	42*	1%
CCOC(=O)c1c(C)c(-c2ccccc2)n(CC(=O)NC2CCCCCC2)c1C	?	i	2%	/	0	-31%
COc1ccc(Cl)cc1Nc1nc(C)cc(=O)[nH]1	13%	i	8%	-81*	-15	28%
CCOC(=O)c1oc2ccccc2c1CN1CCN(c2ccccc2)CC1	-8%	i	-2%	-77*	-4	-8%
COc1cccc(C2C(C(=O)Nc3ccccc3)=C(C)Nc3nnnn32)c1OC (stereo not given)	-19%	/	/	/	1	-2%
COc1cc(OC)cc(-c2c(-c3cccs3)c3cc(-c4ccc(C(N)=O)cc4)ccc3n2C)c1	-3%	?	?	71	39*	3%
Cc1ccc(NC(=S)N/N=C/c2cccn2Cc2ccccc2F)cc1	-22%	i	-6%	-53*	8	-20%
CCOc1ccc2cc(S(=O)(=O)N3CCN(C)CC3)ccc2c1	-44%	i	1%	-4	-8	0%
CCOC(=O)NC(NCCc1ccccc1)(C(F)(F)F)C(F)(F)F	3%	i	-3%	-6	31*	-10%
CC(C)C[C@H]1CN=C(Nc2ccccc2)N1CCC1CCCC1	11%	?	-15%	-18	-8	-3%
OC1(c2ccccc2)CCN(Cc2ccccc2)CC1	14%	i	-12%	-80*	-17	0%
O=C(N/N=C/c1cc(Cl)cc([N+](=O)[O-])c1O)c1cc(-c2ccccn2)nc2ccccc12	?	i	/	-61*	-20	-27%
COc1ccccc1Cc1c(-c2cccc(Cl)c2)nc2ccc(Br)cn12	?	i	19%	-83*	-21	-47%
OC(COc1ccccc1)CN1CCN(C(c2ccccc2)c2ccccc2)CC1 (stereo not given)	14µM*	i	-26%	-95*	-27	-53%
CCCCN(CCCC)Cc1ccc(C(=O)NNC(=O)Nc2ccc(F)cc2)o1	0%	i	-7%	0	0	18µM*
CCn1c(=O)sc2cc(NS(=O)(=O)c3ccc(F)c(C)c3)ccc21	?	/	/	/	1	-28%
CN=C1C=CC(=C(c2ccc(N(C)C)cc2)c2ccc(N(C)C)cc2)C=C1	/	/	/	/	-24	/
SMILES	TGFb inhibitor	ATXN viability	ATXN2 expr inh	D3 antag	D3 ag	HepG2 viability
Cc1cc(C)c(OCCCCN(C)Cc2ccccc2)c(C)c1	?	?	/	?	-22	-50%
CC(C)C(=O)Nc1cccc(C2CN3CCSC3=N2)c1 (stereo not given)	/	i	3%	/	/	/
CC(=O)Nc1ccc(NC(=O)c2oc3ccc4c(c3c2C)C(=O)CC(C)(C)O4)cc1	-19%	?	6%	/	-9	-2%
NCCN1CCN(CC(=O)N2c3ccccc3C(=O)Nc3cccnc32)CC1	0%	i	10%	/	/	9%
COc1cccc(C2CNC3(CCCC(C)C3)c3[nH]c4ccccc4c32)c1OC (stereo not given)	?	11µM*	/	-14	-12	-49%
Cc1c(NC(=O)Cn2[nH]c(=O)c3ccccc3c2=O)c(=O)n(-c2ccccc2)n1C	-2%	i	-2%	-52*	1	26%
COc1ccc(CN2CCN(C(=O)c3ccco3)CC2)cc1OC	0%	i	5%	-25	45*	1%
COc1ccccc1NC(=O)c1nc(SCc2ccc(F)cc2)ncc1Cl	-1%	/	/	/	4	-16%
O=c1c(N2CCN(c3cccc(Cl)c3)CC2)csc2ccccc12	-25%	?	?	/	-18	-41%
CC(=O)N1CCc2cc(S(=O)(=O)N3c4ccccc4CC3C)ccc21 (stereo not given)	-17%	?	-23%	-51*	-9	3%
CC1CN(CCOc2cccc(Oc3ccccc3)c2)CC(C)O1 (stereo not given)	7%	i	-22%	-23	-23	-3%
Cc1ccccc1C(=O)NC1CCN(Cc2ccccc2)CC1	6%	i	-9%	-16	-17	3%
CC1=Nc2ccccc2/C1=C(/C)c1c(C)[nH]c2ccccc12	5%	/	/	/	/	1%
Cc1ccc(S(=O)(=O)N2CCC(=O)N(CCOCc3ccc(C(F)(F)F)cc3)CC2)cc1	11µM*	?	?	0	10	-23%
CCOc1ccc2cc(S(=O)(=O)N3CCCCC3)ccc2c1	-24%	i	-17%	-16	-2	18µM*
Cc1cc(C)cc(NC(=O)CN2CCN(c3ccccn3)CC2)c1	-17%	i	-1%	-21	-17	-2%
Cn1cncc1C#Cc1c(C=O)n(C)c2ccccc12	?	i	-10%	6	2	-28%

Bioassay records as filed in PubChem.
